Laboratory results: PubChem BioAssay AID720541 (National Center for Advancing Translational Sciences (NCATS), 2013)
Out of some 1,300 compounds screened, about 420 (32%) were called active. Not shown: some 32% with an inconclusive outcome. The call rests on the fitted dose curve; in most records, active means well fitted inhibition curve with a large enough effect; inconclusive means small, poorly fitted or top-dose-only effect; inactive means no such curve, though single readings can be large or run the other way. The list shows a part of the results. Entries that show only a call come without a potency.

Biological target: C-terminal-binding protein 1 (Homo sapiens) (UniProt Q13363)
Test: qHTS for Inhibitors of the Phosphatase Activity of Eya2: Carboxyl-terminal binding protein (CtBP) Counterscreen for Cherry-picked Compounds; further: nearly all actives have a fitted effect of over 65% in size
Settings: purified protein-protein binding, AlphaScreen, 3 h; series mostly up to 46.1 µM
Source text: The Eya protein family is an essential co-activator of the Six1 transcription factor. Six1 is a developmental gene that is abnormally re-expressed in a large percentage of breast cancers. This over-expression plays a causal role in the initiation and metastatic development of breast cancers. The Eya family of protein is also found to contain a unique HAD phosphatase domain with protein tyrosine phosphatase activity which can potentially play a role in Six1-mediated breast tumorigenesis. Recently, Eya2 is found to dephosphorylate the histone variant H2AX and direct cells towards DNA repair instead of apoptosis in the event of DNA damage.
A 1536 well format, fluorescence based qHTS assay was developed and used to target the phosphatase activity of Eya2 (AID 488837). In addition, a CtBP counterscreen was developed using the AlphaScreen technology to evaluate compound selectivity to target […]. The data herein reports the activity of the cherry-picked compounds against the CtBP AlphaScreen. Compounds that are active or have > 100 fold selectivity vs. the Eya2 activity were excluded for further characterization. Inactivity is the desired outcome for the CtBP counterscreen.
NIH Chemical Genomics Center [NCGC]
NIH Molecular Libraries Probe Centers Network [MLPCN]
Assay Submitter (PI): Rui Zhao, University of Colorado Denver
Four microliters of reagent (25 nM GST-E1A, 25 nM CtBP-6x HIS) was dispensed in a 1536 well Greiner plates. Twenty-three nanoliter of test compounds (final concentration of 2.5 nM - 46 uM) and positive control E1A peptide inhibitor (final concentration of 0.14 nM - 4.6 uM) were added to the plates using the Kalypsys pintool equipped with a 1536 pin head. The plates was then incubated at room temperature for 2 hours followed by addition of 1 uL Alpha bead donor / acceptor mix (20 ug/mL final concentration). The assay plates were incubated for additional 1 hour at room temperature and protected from light. The AlphaScreen signal was obtained using the PerkinElmer EnVision plate reader using the 680 nm excitation and 520 - 620 nm emission filters. The data was normalized to the E1A peptide inhibitor for maximum inhibition and DMSO treated wells as negative control.
Potency means the concentration at half of the fitted maximal effect.

Row | SMILES | Potency
1 | Cc1cc(/C=C2\C(=O)NC(=O)N(c3ccc(Br)cc3)C2=O)c(C)n1-c1cc(C(=O)O)cc(C(=O)O)c1 | inactive
2 | COc1ccc(-c2cc(=NCCC(=O)O)c3cc(C)ccc3o2)cc1 | 10.7 µM (active)
3 | C=C1C(=O)O[C@@H]2C[C@@H](C)[C@@H]3C=CC(=O)[C@@]3(C)[C@@H](OC(=O)CC(=O)O[C@H]3[C@@H]4C(=C)C(=O)O[C@@H]4C[C@@H](C)[C@@H]4C=CC(=O)[C@]43C)[C@H]12 | 8.49 µM (active)
4 | CN(C)c1ccc(C=C2C=CC=C2)cc1 | inactive
5 | CNc1ccc2nc3ccccc3[n+](C)c2c1 | 8.49 µM (active)
6 | O=C(O)CCCOc1ccc(Cl)cc1Cl | inactive
7 | Cc1ccc(/C=C2\C(=O)NC(=S)N(c3cccc(F)c3)C2=O)o1 | inactive
8 | C=CCN1C(=O)/C(=C/c2ccc(Br)s2)C(=O)NC1=S | inactive
9 | Cc1ccc2c(C)c3ccc4ccccc4c3c[n+]2c1 | 13.5 µM (active)
10 | COC(=O)C1=C(C)NC(C)=C(C(=O)OC)C1c1ccccc1[N+](=O)[O-] | 10.7 µM (active)
11 | O=C1NC(=O)N(c2ccc(Br)cc2)C(=O)/C1=C/c1ccsc1 | inactive
12 | Cc1c(C(=O)c2cccc3ccccc23)c2cccc3c2n1[C@H](CN1CCOCC1)CO3 | inactive
13 | COC1C(O)C(C)OC(OC2C(Oc3cccc4c(O)c5c(=O)oc6ccc(C)c7c(=O)oc(c34)c5c67)OC(C)C(O)C2O)C1O (stereo not drawn) | inactive
14 | CCOc1cc2c(cc1OCC)-n1cccc1C(c1ccc(F)cc1)NC2 (stereo not drawn) | inactive
15 | O=C1NC(=O)N(c2ccc(Cl)cc2)C(=O)/C1=C\c1ccc(Sc2nc3ccccc3[nH]2)o1 | inactive
16 | CCOC(=O)CCCc1cc[c]([Sb](=[O])([OH])[OH])cc1 | inactive
17 | O=C1NC(=S)NC(=O)C1=Cc1ccc(Br)s1 | inactive

Row | SMILES | Potency
18 | O=C(Cc1ccccc1)c1ccccn1 | 10.7 µM (active)
19 | COC(=O)C1=C(c2ccc(F)cc2OCc2ccccc2)C[C@@H]2CC[C@H]1N2C(=O)NCc1ccc(N(C)C)cc1 | 10.7 µM (active)
20 | CN(C)S(=O)(=O)c1ccc(C(=O)NNc2nc(-c3ccccc3)c3cc(Br)ccc3n2)cc1 | 8.49 µM (active)
21 | O=C(O)c1cc[c]([Sb](=[O])([OH])[OH])cc1[N+](=O)[O-] | inactive
22 | COc1ccccc1N1CCN(CCc2c[nH]c3cc4c(cc23)OCO4)CC1 | 13.5 µM (active)
23 | COC(=O)C1=C(c2cccc(OCc3ccccc3)c2)C[C@@H]2CC[C@H]1N2C(=O)NCCCc1ccccc1 | inactive
24 | CC(N)[C@H](O)c1ccc(O)c(O)c1 (stereo partly drawn) | inactive
25 | COc1cccc2c1C(=O)c1c(O)c3c(c(O)c1C2=O)C[C@@](O)(C(=O)CO)C[C@@H]3O[C@H]1C[C@H](N)[C@H](OC2CCCCO2)[C@H](C)O1 (stereo partly drawn) | 7.57 µM (active)
26 | CN(C)c1ccc(N=Nc2ccccc2)cc1 | 4.78 µM (active)
27 | Cc1nc2ccccc2c(=O)n1-c1ccc(Cl)cc1[N+](=O)[O-] | inactive
28 | CCOc1ccc(N2C(=O)/C(=C/c3ccc(C)o3)C(=O)NC2=S)cc1 | inactive
29 | CCC(COC(=O)c1cc(OC)c(OC)c(OC)c1)(c1ccccc1)N(C)C (stereo not drawn) | inactive
30 | Cc1c(N=Nc2c(O)[nH]c(=O)[nH]c2=O)c(=O)n(-c2ccccc2)n1C | 2.13 µM (active)
31 | CCOC(=O)c1cc2c(cn1)[C@@H](CCO)NC2 | inactive
32 | C[C@H]1CCC[C@H](O)CCCCCc2cc(O)cc(O)c2C(=O)O1 | inactive
33 | N[C@@H](Cc1cc(I)c(O)c(I)c1)C(=O)O | 8.49 µM (active)
